In paper PMC7862700, “An all-to-all approach to the identification of sequence-specific readers for epigenetic DNA modifications on cytosine”:

Key:
Assay in all cases: DAPPL (digital affinity profiling via proximity ligation, sequencing); 10 mM Tris-HCl pH 7.5, 50 mM NaCl, 1 mM DTT, 4% glycerol, room temperature, 30 min; GST-TFs on glutathione beads, 16-mer random dsDNA library, 0.1% formaldehyde crosslink after washing; high values mean tight binding
Details in all cases: protein: recombinant; tags: N-terminal GST; dsDNA, one strand shown
ERF = target: T1, ERF (Homo sapiens, UniProt P50548 1-548)
T1 sequence: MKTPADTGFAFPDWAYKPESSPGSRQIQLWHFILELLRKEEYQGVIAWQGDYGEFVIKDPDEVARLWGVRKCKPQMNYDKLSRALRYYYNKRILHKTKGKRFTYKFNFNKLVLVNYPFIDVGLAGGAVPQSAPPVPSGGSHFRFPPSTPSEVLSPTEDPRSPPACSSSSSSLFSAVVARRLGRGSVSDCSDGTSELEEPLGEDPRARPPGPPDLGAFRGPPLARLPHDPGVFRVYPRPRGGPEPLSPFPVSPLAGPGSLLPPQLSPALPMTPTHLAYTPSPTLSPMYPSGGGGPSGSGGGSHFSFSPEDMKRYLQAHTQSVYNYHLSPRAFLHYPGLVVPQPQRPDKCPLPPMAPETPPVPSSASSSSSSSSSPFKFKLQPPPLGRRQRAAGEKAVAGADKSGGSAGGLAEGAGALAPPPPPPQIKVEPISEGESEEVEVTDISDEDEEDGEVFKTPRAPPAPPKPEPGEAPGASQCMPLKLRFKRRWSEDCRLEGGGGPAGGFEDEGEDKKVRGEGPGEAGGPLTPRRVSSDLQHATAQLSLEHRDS
How it was run: (§1)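 GST fusions of human transcription factors were expressed in yeast and captured with glutathione beads. Once given DNA barcodes and pooled alongside a tag-only sample, they were incubated for 30 min at room temperature with 200 nmole of a random double-stranded 16-mer DNA library in Tris/NaCl/DTT/glycerol buffer, then washed, crosslinked (0.1% formaldehyde), proximity-ligated, PCR-amplified and sequenced on an Illumina NextSeq500. The binding signal of each hexamer is its read frequency for a factor divided by its frequency for the tag-only sample.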

ETV3L = target: T2, ETV3L (Homo sapiens, UniProt Q6ZN32 1-361)
T2 sequence: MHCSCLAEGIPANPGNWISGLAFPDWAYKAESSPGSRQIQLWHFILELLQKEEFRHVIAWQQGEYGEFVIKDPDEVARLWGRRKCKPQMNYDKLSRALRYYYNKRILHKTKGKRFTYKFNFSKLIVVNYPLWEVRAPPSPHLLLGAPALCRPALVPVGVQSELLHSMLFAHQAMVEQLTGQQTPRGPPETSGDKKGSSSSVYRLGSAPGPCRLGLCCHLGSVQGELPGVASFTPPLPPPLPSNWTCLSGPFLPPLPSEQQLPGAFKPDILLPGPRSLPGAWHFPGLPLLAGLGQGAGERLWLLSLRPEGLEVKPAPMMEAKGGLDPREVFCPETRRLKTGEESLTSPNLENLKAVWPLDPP
How it was run: as §1

ETS2 = target: T3, ETS2 (Homo sapiens, UniProt P15036 1-469)
T3 sequence: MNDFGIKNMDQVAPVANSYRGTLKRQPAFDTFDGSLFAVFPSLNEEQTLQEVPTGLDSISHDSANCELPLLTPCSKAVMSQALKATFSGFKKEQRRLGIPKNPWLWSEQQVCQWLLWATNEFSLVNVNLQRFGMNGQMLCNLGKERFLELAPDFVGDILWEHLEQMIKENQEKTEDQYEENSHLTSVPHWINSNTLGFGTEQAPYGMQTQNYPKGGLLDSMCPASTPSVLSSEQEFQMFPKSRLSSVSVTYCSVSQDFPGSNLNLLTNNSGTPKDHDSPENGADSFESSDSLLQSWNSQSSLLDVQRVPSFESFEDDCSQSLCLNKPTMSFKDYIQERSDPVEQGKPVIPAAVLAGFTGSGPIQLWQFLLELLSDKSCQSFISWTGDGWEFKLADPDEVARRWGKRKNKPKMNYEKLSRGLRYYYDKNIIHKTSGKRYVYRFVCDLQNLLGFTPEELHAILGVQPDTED
How it was run: as §1

SPDEF = target: T4, SPDEF (Homo sapiens, UniProt O95238 1-335)
T4 sequence: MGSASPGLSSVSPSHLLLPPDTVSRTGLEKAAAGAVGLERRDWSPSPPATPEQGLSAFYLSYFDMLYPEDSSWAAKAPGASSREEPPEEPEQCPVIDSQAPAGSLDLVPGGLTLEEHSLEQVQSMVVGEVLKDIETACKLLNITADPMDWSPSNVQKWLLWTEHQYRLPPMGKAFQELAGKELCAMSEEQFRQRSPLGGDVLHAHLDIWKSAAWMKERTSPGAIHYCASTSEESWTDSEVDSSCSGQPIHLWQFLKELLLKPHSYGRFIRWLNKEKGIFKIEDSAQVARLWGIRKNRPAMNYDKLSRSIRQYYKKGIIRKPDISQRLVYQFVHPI
How it was run: as §1

ETV7 = target: T5, ETV7 (Homo sapiens, UniProt Q9Y603 1-341)
T5 sequence: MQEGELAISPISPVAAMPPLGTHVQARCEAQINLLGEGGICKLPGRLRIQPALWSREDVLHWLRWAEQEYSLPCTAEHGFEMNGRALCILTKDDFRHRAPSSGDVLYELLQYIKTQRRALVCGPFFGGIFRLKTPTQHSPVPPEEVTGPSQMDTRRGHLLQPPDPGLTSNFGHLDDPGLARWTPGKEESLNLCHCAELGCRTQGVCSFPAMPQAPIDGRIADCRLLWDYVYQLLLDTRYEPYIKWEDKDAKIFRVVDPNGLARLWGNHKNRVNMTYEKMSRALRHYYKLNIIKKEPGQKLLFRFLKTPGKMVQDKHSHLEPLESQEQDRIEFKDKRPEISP
How it was run: as §1

ELF5 = target: T6, ELF5 (Homo sapiens, UniProt Q9UKW6-2 1-255)
T6 sequence: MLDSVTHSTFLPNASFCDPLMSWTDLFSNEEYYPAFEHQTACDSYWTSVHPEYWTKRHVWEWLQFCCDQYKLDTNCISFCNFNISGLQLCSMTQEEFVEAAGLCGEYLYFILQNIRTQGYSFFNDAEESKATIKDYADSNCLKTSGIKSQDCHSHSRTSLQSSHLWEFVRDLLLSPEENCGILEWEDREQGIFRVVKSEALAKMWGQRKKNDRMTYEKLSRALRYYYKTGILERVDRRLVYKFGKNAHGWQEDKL
How it was run: as §1

ETV3 = target: T7, ETV3 (Homo sapiens, UniProt P41162-2 1-143)
T7 sequence: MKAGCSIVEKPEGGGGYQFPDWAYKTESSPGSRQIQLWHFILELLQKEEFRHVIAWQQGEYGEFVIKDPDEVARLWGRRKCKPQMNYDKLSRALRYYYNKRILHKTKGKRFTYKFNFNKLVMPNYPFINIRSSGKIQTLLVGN
How it was run: as §1

ETV6 = ETV6 (Homo sapiens, UniProt P41212 1-452)
How it was run: as §1

ETV6, sequence (P41212 whole entry): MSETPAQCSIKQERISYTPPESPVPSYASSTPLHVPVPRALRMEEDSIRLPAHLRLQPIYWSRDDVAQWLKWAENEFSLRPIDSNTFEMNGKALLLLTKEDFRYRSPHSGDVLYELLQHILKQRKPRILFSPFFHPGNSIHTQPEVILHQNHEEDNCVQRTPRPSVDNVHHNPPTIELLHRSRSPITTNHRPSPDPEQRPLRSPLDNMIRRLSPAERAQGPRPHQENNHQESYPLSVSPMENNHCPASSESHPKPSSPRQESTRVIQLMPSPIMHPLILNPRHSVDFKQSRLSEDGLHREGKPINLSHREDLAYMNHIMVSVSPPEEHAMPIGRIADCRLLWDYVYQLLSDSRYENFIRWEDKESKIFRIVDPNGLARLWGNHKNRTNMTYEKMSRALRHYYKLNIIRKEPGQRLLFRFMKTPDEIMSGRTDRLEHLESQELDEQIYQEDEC

Row | Sequence | binding signal (ERF) | binding signal (ETV3L) | binding signal (ETS2) | binding signal (SPDEF) | binding signal (ETV7) | binding signal (ELF5) | binding signal (ETV3) | binding signal (ETV6)
1 | TGGAAA | 1.08 fold enrichment (6-mer frequency, TF over GST control) | 1.2 fold enrichment (6-mer frequency, TF over GST control) | 1.1 fold enrichment (6-mer frequency, TF over GST control) | 1.04 fold enrichment (6-mer frequency, TF over GST control) | 1.19 fold enrichment (6-mer frequency, TF over GST control) | 1.12 fold enrichment (6-mer frequency, TF over GST control) | 1.08 fold enrichment (6-mer frequency, TF over GST control) | 1.23 fold enrichment (6-mer frequency, TF over GST control)
2 | TATAGA | 1.06 fold enrichment (6-mer frequency, TF over GST control) | 1.18 fold enrichment (6-mer frequency, TF over GST control) | 1.04 fold enrichment (6-mer frequency, TF over GST control) | 1.14 fold enrichment (6-mer frequency, TF over GST control) | 1.08 fold enrichment (6-mer frequency, TF over GST control) | 1.09 fold enrichment (6-mer frequency, TF over GST control) | 1.07 fold enrichment (6-mer frequency, TF over GST control) | 1.11 fold enrichment (6-mer frequency, TF over GST control)
3 | TGCAAT | 1.14 fold enrichment (6-mer frequency, TF over GST control) | 1.12 fold enrichment (6-mer frequency, TF over GST control) | 1.15 fold enrichment (6-mer frequency, TF over GST control) | 1.15 fold enrichment (6-mer frequency, TF over GST control) | 1.2 fold enrichment (6-mer frequency, TF over GST control) | 1.1 fold enrichment (6-mer frequency, TF over GST control) | 1.15 fold enrichment (6-mer frequency, TF over GST control) | 1.17 fold enrichment (6-mer frequency, TF over GST control)
4 | ATACTC | 1.36 fold enrichment (6-mer frequency, TF over GST control) | 1.22 fold enrichment (6-mer frequency, TF over GST control) | 1.26 fold enrichment (6-mer frequency, TF over GST control) | 1.32 fold enrichment (6-mer frequency, TF over GST control) | 1.23 fold enrichment (6-mer frequency, TF over GST control) | 1.25 fold enrichment (6-mer frequency, TF over GST control) | 1.33 fold enrichment (6-mer frequency, TF over GST control) | 1.33 fold enrichment (6-mer frequency, TF over GST control)
5 | TGTATT | 1.36 fold enrichment (6-mer frequency, TF over GST control) | 1.4 fold enrichment (6-mer frequency, TF over GST control) | 1.4 fold enrichment (6-mer frequency, TF over GST control) | 1.42 fold enrichment (6-mer frequency, TF over GST control) | 1.4 fold enrichment (6-mer frequency, TF over GST control) | 1.26 fold enrichment (6-mer frequency, TF over GST control) | 1.41 fold enrichment (6-mer frequency, TF over GST control) | 1.41 fold enrichment (6-mer frequency, TF over GST control)
6 | GGTTCC | 1.35 fold enrichment (6-mer frequency, TF over GST control) | 1.46 fold enrichment (6-mer frequency, TF over GST control) | 1.59 fold enrichment (6-mer frequency, TF over GST control) | 1.84 fold enrichment (6-mer frequency, TF over GST control) | 1.47 fold enrichment (6-mer frequency, TF over GST control) | 1.75 fold enrichment (6-mer frequency, TF over GST control) | 1.71 fold enrichment (6-mer frequency, TF over GST control) | 1.55 fold enrichment (6-mer frequency, TF over GST control)
7 | TGCTCA | 1.5 fold enrichment (6-mer frequency, TF over GST control) | 1.31 fold enrichment (6-mer frequency, TF over GST control) | 1.36 fold enrichment (6-mer frequency, TF over GST control) | 1.28 fold enrichment (6-mer frequency, TF over GST control) | 1.54 fold enrichment (6-mer frequency, TF over GST control) | 1.38 fold enrichment (6-mer frequency, TF over GST control) | 1.24 fold enrichment (6-mer frequency, TF over GST control) | 1.28 fold enrichment (6-mer frequency, TF over GST control)
